Source: PubChem BioAssay
KLF5 inhibitor = inhibitors of KLF5 expression | 290,000 tested, 0.23% active | AID 1700 | inhibition, % at 5 µM | DLD-1 KLF5 promoter-luciferase reporter, luminescence;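 active means inhibition above a per-plate limit of that plate's mean compound inhibition plus 3 SD, cut at about 60% in these data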;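 further: 0% = DMSO wells and 100% = LY294002 at 200 µM; higher means less KLF5 promoter-driven luciferase light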
IEC-6 cytotox = kills IEC-6 intestinal cells in KLF5 counter-screen; IEC-6 cytotoxicity, luminescence viability; inhibition, % at 5 µM; 290,000 tested, 0.78% active;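 further: 0% = plate median of test compound wells and 100% = cytotoxic reference compound wells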
aSyn UTR inh = 5' untranslated region of α-synuclein, MLPCN primary screen. alpha-synuclein 5'UTR reporter, inhibitor activity. inhibition, % (tested at 7.5 µM). 300,000 tested, 0.82% active; in the data active means inhibition above about 60%; inconclusive means no clear call, values can overlap the other calls;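 further: H4 neuroglioblastoma cells stably carrying SNCA 5'UTR luciferase fusion; 0% = DMSO wells and 100% = positive control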
APP transl inh = APP translation inhibition; inhibition, % at 2 µM; AID 1285; SH-SY5Y APP 5'UTR-luciferase reporter, luminescence; 190,000 tested, 0.82% active;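 active means inhibition above a set limit, derived from the sample mean plus 3 SD, cut at about 45% in these data; inconclusive means one replicate passes the limit while the other fails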
BaF3 tox = reduces parental Ba/F3 cell viability, JAK2V617F counter-screen. CellTiter-Glo ATP luminescence. inhibition, % at 5.6 µM. 220,000 tested, 1.1% active;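 active means inhibition above a per-campaign cutoff, the mean inhibition of all tested compounds plus 3 SD, cut at about 27% in these data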;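 further: 0% = DMSO wells and 100% = JAK Inhibitor I control wells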
Ba/F3 V617F tox = loss of viability in JAK2V617F-driven Ba/F3 cells. 220,000 tested, 1.1% active. inhibition, % at 5.6 µM. Ba/F3 EpoR-JAK2V617F viability, ATP luminescence;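 active means inhibition above the campaign mean plus 3 SD over all tested compounds, cut at about 24% in these data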;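 further: cytokine-independent growth of Ba/F3 cells driven by EpoR plus mutant JAK2; 0% = DMSO-treated cells and 100% = JAK inhibitor I control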
IEC-6 tox confirm = IEC-6 cytotoxicity, confirmation assay | shares compounds with IEC-6 cytotox | IEC-6 rat intestinal epithelial viability, luminescence | inhibition, % at 5 µM | 1,900 tested, 63% active;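 further: 0% = vehicle and 100% = reference cytotoxic drug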
An asterisk follows results filed as active; u = inconclusive; x = no result shown. Rows were chosen to be rich in hits. Some 2.2% of all compounds tested hit in one or more screens of this group. Unless noted, no stated cut-off is given here; in the data, active means inhibition above about 22%; inactive means the rest.

SMILES | KLF5 inhibitor | IEC-6 cytotox | aSyn UTR inh | APP transl inh | BaF3 tox | Ba/F3 V617F tox | IEC-6 tox confirm
CCCCN1/C(=C/c2ccc3ccccc3[n+]2CC)Sc2ccccc21 | 7 | 42* | 80* | -8 | 80* | 101* | 14
CC(C)C(CCNC1CCN(C)CC1)c1ccc(Cl)cc1 (configuration not stated) | -48 | 36* | -35 | x | x | x | 57*
CC(C)(C)C(=O)NC(=S)NNC(=O)c1ccc(-c2ccccc2)cc1 | 57 | 40* | 67* | 67* | 36* | 37* | 47*
COc1ccc(S(=O)(=O)N2CCCc3ccccc32)cc1OC | -29 | 4 | 10 | x | 1 | -1 | x
O=C(C[n+]1cc(-c2ccccc2)n2c1CCC2)N1c2ccccc2Sc2ccccc21 | 5 | -4 | 8 | 0 | 6 | 0 | x
COc1ccccc1NC(=O)Cn1nnc(C(=O)NCc2cccs2)c1N | 56 | 79* | 86* | x | x | x | 53*
CCC(C)c1ccc(NC(=O)Nc2cnccn2)cc1 (configuration not stated) | 27 | 79* | -188 | x | x | x | 55*
CC1CN(S(=O)(=O)c2cccc(C(=O)NCCCn3ccnc3)c2)CC(C)O1 (configuration not stated) | -22 | 1 | 5 | 3 | 5 | 1 | x
COc1ccc(C(=O)c2ccc(OC)cc2OC)cc1 | 28 | 25* | -31 | x | -2 | 3 | 14
COc1ccc(C2=Nn3c(nnc3-c3ccc(OC)cc3)SC2)cc1 | 53 | 82* | 100* | 93* | 76* | 64* | 58*
Cc1cccc(-n2c(SCC(=O)Nc3ncc(Cl)cc3Cl)nc3ccccc32)c1 | 28 | 67* | u | 17 | 7 | 2 | 47*
COc1cc2c(cc1OC)C(C)N(C(=O)Nc1ccccc1)CC2 (configuration not stated) | 60 | 63* | -32 | x | x | x | 50*
CCn1c(=O)cc(SCC(=O)NCCCN2CCN(c3ccccc3F)CC2)c2ccccc21 | -14 | 22* | -41 | 11 | 18 | 11 | 27*
CC1CCC(C(C)C)C(OCC(O)CN2CCCC(C)C2)C1 (configuration not stated) | -30 | -8 | -43 | -6 | 6 | -1 | x
CC1CCc2nc(NC(=O)C3CC3)sc2C1 (configuration not stated) | -63 | 2 | -138 | -21 | 4 | -4 | x
O=C1NC(=Nc2ccccc2)SC1Cc1cccc(Cl)c1Cl (configuration not stated) | -21 | 0 | 5 | 6 | 6 | 0 | x
CCOc1ccc2[nH]c(C(=O)N/N=C/c3ccccc3OC)cc2c1 | 60 | 48* | -116 | x | x | x | 14
Cc1ccc(C)c(S(=O)(=O)N2CCCC2CNC(=O)C(=O)NCC2CCCO2)c1 (configuration not stated) | x | x | -1 | x | x | x | x
CCOC(=O)N1CCN(C(=O)c2ccccc2-c2ccccc2)CC1 | 38 | 40* | -34 | 39 | 47* | 53* | 35*
CCOC(=O)CSC1=C(C#N)C(c2ccc(C)s2)CC(=O)N1 (configuration not stated) | 53 | 75* | 41 | 91* | 77* | 81* | 53*
CC(=O)Nc1nc(NC(=O)/C=C/c2ccccc2)n(-c2ccccc2)n1 | 27 | 24* | 79* | 11 | 10 | 5 | 17
Cc1ccc(-c2nc(N)c3c(-c4ccc(C)cc4)nn(C(C)(C)C)c3n2)cc1 | 14 | -3 | -30 | -5 | 2 | -4 | x
COc1ccc(C(=O)/C=C/C(=O)N(Cc2ccccc2OC)C(C(=O)NC2CCCCC2)c2ccncc2)c(O)c1 (configuration not stated) | -13 | 1 | 16 | -4 | 6 | -1 | x
COc1ccc(COc2cc(-c3cccc(OC)c3)nc3ccc(NC(=O)c4ccc(C)cc4)cc23)cc1 | 24 | 8 | 2 | 8 | 11 | 5 | x
CCOc1c(Cl)cc(C(=O)Nc2ccccc2C(=O)O)cc1Cl | -77 | 37* | -5 | 6 | 27* | 25* | 17
SMILES | KLF5 inhibitor | IEC-6 cytotox | aSyn UTR inh | APP transl inh | BaF3 tox | Ba/F3 V617F tox | IEC-6 tox confirm
COc1ccc(S(=O)(=O)N2CCCc3ccccc32)cc1[N+](=O)[O-] | 48 | 59* | 52 | x | x | x | 44*
COC(=O)c1ccc(COc2ccc(CNCc3ccc(Cl)cc3)cc2)cc1 | -96 | -2 | -92 | x | x | x | x
COc1cccc(NC(=O)CSC2=C(C#N)C(c3ccco3)C3=C(CCCC3=O)N2)c1 (configuration not stated) | 45 | 50* | -26 | 8 | 76* | 67* | 5
C=CCN(c1ccccc1)S(=O)(=O)c1cccc(C(=O)Nc2cccc(C)n2)c1 | x | x | 9 | x | x | x | x
CCN(CC)c1ccc(/C=C/c2cccc[n+]2C)c(OC)c1 | 19 | 28* | u | x | x | x | 30*
COc1ccccc1N1CCN(c2ccc(-c3ccccc3)nn2)CC1 | -51 | 62* | 79* | 90* | 74* | 72* | 59*
O=C(CN1C(=O)c2ccc([N+](=O)[O-])cc2C1=O)NCC1CCCO1 (configuration not stated) | x | x | -1 | x | x | x | x
O=[N+]([O-])c1cc(C=Nc2cccc3c(O)cccc23)ccc1Cl | -13 | 33* | 38 | x | x | x | -4
COC(=O)[C@]1(C)N[C@H](c2ccc(-c3ccc(F)cc3)cc2)[C@@H]2C(=O)N(C)C(=O)[C@@H]21 | x | x | 3 | x | x | x | x
O=C1COc2ccc(S(=O)(=O)N3CCC(C(=O)NCc4ccc(F)cc4)CC3)cc2N1 | -24 | -3 | -23 | x | x | x | x
COc1ccc(C2=Nn3c([n+](C)c4ccccc43)SC2)cc1 | 15 | 30* | 2 | 13 | 77* | 100* | 24*
CC(OC(=O)CC1Sc2ccccc2NC1=O)C(=O)NC1CCCC1 (configuration not stated) | -32 | -4 | -11 | x | x | x | x
CC(=O)Nc1sc(NC(=O)c2ccc(Cl)cc2)nc1-c1cccs1 | -6 | 3 | -73 | -9 | 5 | 2 | x
CCC1S/C(=C(\C#N)C(=O)NCc2ccco2)N(c2ccc(Br)cc2)C1=O (configuration not stated) | -18 | 2 | -2 | x | 5 | -1 | x
CC(=O)c1ccc(NC(=O)c2ccc([N+](=O)[O-])o2)cc1 | -19 | 32* | -355 | x | x | x | 11
CN1C(=O)[C@H]2[C@@H](/C=C/c3ccccc3)N3C(=O)CN(CC4CC4)C(=O)[C@@]3(C)[C@H]2C1=O | -40 | 1 | 12 | x | x | x | x
CCN1CCN(c2ncnc3sc(C)c(-c4ccccc4)c23)CC1 | -7 | -6 | 23 | x | x | x | x
CCOC(=O)Cn1nc(C)c(NC(=O)c2ccc(Br)o2)c1C | 0 | 0 | -7 | x | x | x | x
COc1ccc(C(=O)Nc2ccc(N3CCN(C)CC3)cc2)cc1 | -138 | -3 | -165 | x | x | x | x
O=c1[nH]c(/C=C2\C=Nc3ccccc32)c(O)n1Cc1ccccc1F | -12 | 41* | 32 | 63* | 67* | 99* | 37*
CCc1ccc(NC(=O)CCC(=O)Nc2nnc(C(C)C)s2)cc1 | -9 | -1 | -30 | x | x | x | x
Cc1ccc(Nc2nc(-c3sc(C)nc3C)cs2)cc1 | 37 | 75* | 6 | x | x | x | 52*
Oc1ccc(Br)cc1CNc1cccc2cccnc12 | 5 | 44* | 12 | x | x | x | 0
N#C/C(=C/Nc1ccccc1F)S(=O)(=O)c1ccc(Cl)cc1 | -24 | 0 | -5 | x | x | x | x
Cc1nc2ccc(NC(=O)c3cncc(Br)c3)cc2s1 | 39 | 88* | -87 | x | 60* | 80* | -4
O=C(NCC(O)c1ccccc1)c1cccs1 (configuration not stated) | -152 | -1 | -136 | x | x | x | x
